Experimental data reported in publication PMC5700166.

Columns and labels:
Assay in all cases: protein-binding microarray (PBM); PBM: ~300 nM protein, 6 mM HEPES pH 7.8, 80 mM KCl, 0.5 mM EDTA, 0.5 mM EGTA, 6% glycerol, 35 ng/ul poly-dIdC, 1% milk, 1 h, room temperature; Ap Aiptasia and Nv Nematostella (sea anemones) / Co Capsaspora / Aq Amphimedon (sponge) / Dm Drosophila / Hu human; RHD is the Rel homology domain; high values mean tight binding
Conditions in all cases: dsDNA, one strand shown
GST-Ap-NF-kB RHD = biological target: T1, GST-Ap-NF-kB RHD (Exaiptasia pallida (Aiptasia), UniProt A0A913YAJ5 2-422)
T1 sequence: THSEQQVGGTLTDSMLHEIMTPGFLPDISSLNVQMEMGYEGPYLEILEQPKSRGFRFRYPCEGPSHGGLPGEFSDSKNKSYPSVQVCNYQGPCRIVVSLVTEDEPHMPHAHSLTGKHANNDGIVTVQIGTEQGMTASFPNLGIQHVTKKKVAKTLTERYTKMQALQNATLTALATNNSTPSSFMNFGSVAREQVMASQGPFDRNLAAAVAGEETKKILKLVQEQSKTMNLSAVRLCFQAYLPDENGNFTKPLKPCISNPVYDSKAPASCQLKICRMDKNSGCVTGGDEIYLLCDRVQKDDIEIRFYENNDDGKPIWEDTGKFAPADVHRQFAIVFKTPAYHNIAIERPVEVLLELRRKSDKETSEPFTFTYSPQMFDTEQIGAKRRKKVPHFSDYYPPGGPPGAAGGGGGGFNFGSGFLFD

[1] = biological target: T2, GST-Nv-NF-kB (Cys allele) (Nematostella vectensis, UniProt E5G601 2-411)
T2 sequence: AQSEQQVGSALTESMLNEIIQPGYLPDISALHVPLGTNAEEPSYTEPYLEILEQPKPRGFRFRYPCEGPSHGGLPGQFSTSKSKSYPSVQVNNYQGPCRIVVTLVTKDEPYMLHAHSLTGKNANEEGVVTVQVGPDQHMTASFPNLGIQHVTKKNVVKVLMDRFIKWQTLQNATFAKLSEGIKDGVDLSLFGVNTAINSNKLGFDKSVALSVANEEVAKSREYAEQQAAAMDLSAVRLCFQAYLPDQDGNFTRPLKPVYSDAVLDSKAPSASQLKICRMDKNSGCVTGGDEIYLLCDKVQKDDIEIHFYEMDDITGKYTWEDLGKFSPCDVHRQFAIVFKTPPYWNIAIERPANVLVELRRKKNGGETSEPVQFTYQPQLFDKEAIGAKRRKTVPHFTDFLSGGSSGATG

GST-Co-NF-kB = biological target: T3, GST-Co-NF-kB (Capsaspora owczarzaki, UniProt F1ARL5 200-546)
T3 sequence: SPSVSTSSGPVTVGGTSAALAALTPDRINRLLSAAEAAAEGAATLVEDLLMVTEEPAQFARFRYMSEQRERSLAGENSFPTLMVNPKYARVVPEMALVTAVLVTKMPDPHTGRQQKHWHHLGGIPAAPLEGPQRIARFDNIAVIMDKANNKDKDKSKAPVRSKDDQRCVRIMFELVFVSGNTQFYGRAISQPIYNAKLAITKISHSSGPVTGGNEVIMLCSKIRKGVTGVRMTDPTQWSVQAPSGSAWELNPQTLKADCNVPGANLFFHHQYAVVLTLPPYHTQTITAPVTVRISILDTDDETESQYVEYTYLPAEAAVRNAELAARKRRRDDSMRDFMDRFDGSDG

GST-Dm-Relish = biological target: T4, GST-Dm-Relish (Drosophila melanogaster, UniProt Q94527 99-473)
T4 sequence: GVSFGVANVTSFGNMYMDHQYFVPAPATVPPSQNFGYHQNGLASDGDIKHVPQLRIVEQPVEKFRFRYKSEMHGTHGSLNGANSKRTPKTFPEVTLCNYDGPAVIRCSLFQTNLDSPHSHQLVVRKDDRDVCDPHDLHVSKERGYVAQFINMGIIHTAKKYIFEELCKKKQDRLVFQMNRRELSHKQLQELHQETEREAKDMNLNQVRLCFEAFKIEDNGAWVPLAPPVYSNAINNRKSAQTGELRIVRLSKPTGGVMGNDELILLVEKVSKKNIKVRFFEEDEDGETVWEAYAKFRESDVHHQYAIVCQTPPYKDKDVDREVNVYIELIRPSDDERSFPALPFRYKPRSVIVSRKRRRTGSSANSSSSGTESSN

GST-Aq-NF-kB = biological target: T5, GST-Aq-NF-kB (Amphimedon queenslandica, UniProt A9Y5G7 2-389)
T5 sequence: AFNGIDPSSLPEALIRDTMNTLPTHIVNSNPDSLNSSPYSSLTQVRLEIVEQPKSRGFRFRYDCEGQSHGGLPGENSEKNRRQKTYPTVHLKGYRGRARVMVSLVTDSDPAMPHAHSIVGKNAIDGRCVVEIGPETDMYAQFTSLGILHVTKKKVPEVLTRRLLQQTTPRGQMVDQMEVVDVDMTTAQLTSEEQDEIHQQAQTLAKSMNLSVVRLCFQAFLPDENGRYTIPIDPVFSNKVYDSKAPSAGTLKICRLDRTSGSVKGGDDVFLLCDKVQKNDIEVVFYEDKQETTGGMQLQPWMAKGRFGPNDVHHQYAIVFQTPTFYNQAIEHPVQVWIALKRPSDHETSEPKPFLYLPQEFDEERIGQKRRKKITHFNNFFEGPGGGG

Sequence | binding signal (GST-Ap-NF-kB RHD) [z-score] | binding signal [1] [z-score] | binding signal (GST-Co-NF-kB) [z-score] | binding signal (GST-Dm-Relish) [z-score] | binding signal (GST-Aq-NF-kB) [z-score]
CCGATTAACATCACCAAATTCCCTGATGTTAATCGGGTCTTGATTCGCTTGACGCTGCTG | 4.1 | 4.67 | 3.82 | 4.02 | 4.03
CCGATTAACATCACCAAAATCCCTGATGTTAATCGGGTCTTGATTCGCTTGACGCTGCTG | 3.22 | 2.45 | 1.36 | 5.42 | 2.86
CCGATTAACATCACGGGGGGGACTGATGTTAATCGGGTCTTGATTCGCTTGACGCTGCTG | 5.94 | 4.86 | 7.62 | 4.51 | 5.17
CCGATTAACATCACACATTTCCCTGATGTTAATCGGGTCTTGATTCGCTTGACGCTGCTG | 2.78 | 4.57 | 4.08 | 1.1 | 3.88
CCGATTAACATCAGGGAATGACCTGATGTTAATCGGGTCTTGATTCGCTTGACGCTGCTG | 2.15 | 3.16 | 1.03 | 3.4 | 5.79
CCGATTAACATCAAACACTCCCCTGATGTTAATCGGGTCTTGATTCGCTTGACGCTGCTG | 4.43 | 3.84 | 3.52 | 1.65 | 4.61
CCGATTAACATCAAAAATCCCGATGATGTTAATCGGGTCTTGATTCGCTTGACGCTGCTG | 3.79 | 3.94 | 1.91 | 6.2 | 4.05
CCGATTAACATCAGGGGAGTTAATGATGTTAATCGGGTCTTGATTCGCTTGACGCTGCTG | 4.13 | 4.06 | 3.34 | 3.14 | 3.63
CCGATTAACATCACGGACTCCCCTGATGTTAATCGGGTCTTGATTCGCTTGACGCTGCTG | 5.18 | 3.32 | 3.37 | 6.19 | 4.33
CCGATTAACATCAGGGAATCCACTGATGTTAATCGGGTCTTGATTCGCTTGACGCTGCTG | 3.05 | 3.31 | 2.25 | 7.85 | 5.29
CCGATTAACATCAAGGGAATCCCTGATGTTAATCGGGTCTTGATTCGCTTGACGCTGCTG | 6.73 | 6.1 | 2.83 | 9.2 | 6.63
CCGATTAACATCAGGGGGTTAACTGATGTTAATCGGGTCTTGATTCGCTTGACGCTGCTG | 5.36 | 3.73 | 2.64 | 8.09 | 5.06
CCGATTAACATCACGTTCCCCCCTGATGTTAATCGGGTCTTGATTCGCTTGACGCTGCTG | 6.32 | 5.07 | 9.5 | 4.11 | 4.43
CCGATTAACATCAAGGGAATACCTGATGTTAATCGGGTCTTGATTCGCTTGACGCTGCTG | 4.61 | 4.26 | 2.25 | 6.28 | 5.48
